# Source: PubChem BioAssay
# TDP1 cell noCPT – qHTS for Inhibitors of human tyrosyl-DNA phosphodiesterase 1 (TDP1): qHTS in cells in absence of CPT; DT40 Tdp1-/- hTDP1 cells, no CPT, ATP luminescence, 48 h; Potency, µM (doses to about 46.2 µM), most hits filed as inhibitors; hit rate 15% among 420,000; further: nearly all actives have a fitted effect of over 55% in size
#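 No-CPT arm: Tdp1-/-;hTDP1 DT40 cells (400/well) plus compounds, incubated ≥48 hr at 37 °C. Readout CellTiter-Glo luminescence.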
# DT40 TDP1 CPT – growth inhibition of DT40 Tdp1-/-;hTDP1 cells with camptothecin (screen for TDP1 inhibitors) | chicken DT40 Tdp1-/-;hTDP1 cells + 20 nM CPT, ATP luminescence, 48 h | Potency, µM (doses to about 46.2 µM), usual class: inhibitors | hit rate 12% among 420,000 | AID 686979; further: nearly all actives have a fitted effect of over 55% in size
#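 Chicken DT40 Tdp1-/- cells complemented with human TDP1, 400 cells/well, exposed to compounds plus 20 nM camptothecin for at least 48 h at 37 C; viability read as ATP content by CellTiter-Glo luminescence.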
# HT1080-NT tox – kills 2HG-producing HT-1080-NT fibrosarcoma cells; Potency, µM (highest dose often 46.1 µM), most hits filed as cytotoxic; hit rate 1.6% among 360,000; HT-1080-NT fibrosarcoma viability, CellTiter-Glo ATP luminescence, 48 h;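 further: NT is the 2HG producing partner of a matched IDH1 knockdown line; nearly all actives have a fitted effect of over 55% in size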
#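 Luminescent CellTiter-Glo readout after 48 hours of compound exposure at 37 degrees C defined viability of HT-1080-NT cells. Activity was normalized to DMSO wells and cell-free media wells; concentration-response curves were fitted and assigned curve classes.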
# IL-1B inflam inh – inhibitors of inflammasome signaling (IL-1 beta secretion) | THP-1 LPS/ATP IL-1B secretion, AlphaLISA, 16 h; hits give low values | activity change, % at 57.5 µM | hit rate 4.7% among 360,000 | AID 743279; in the data active means activity change below about -50%; inconclusive means mostly about -30% to -49%
#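 Secreted IL-1B measured by AlphaLISA bead assay after 16 h compound exposure of THP-1 cells; compounds (final up to 57.5 uM) added 1 h before LPS (250 ng/mL) and ATP (1.25 mM) stimulation; lower signal means less secretion.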
# HT1080 IDH1KD tx – toxicity to HT-1080 IDH1 knockdown cells (counter line). hit rate 2% among 360,000. AID 686971. Potency, µM (top dose mostly 46.1 µM), most hits filed as cytotoxic. HT-1080 IDH1 knockdown viability, ATP luminescence, 48 h
#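 Luminescent ATP read-out (CellTiter-Glo, 10 min at room temperature) after 48 h compound exposure at 37 °C gave viability of IDH1-knockdown HT-1080 cells. Activity was normalised to DMSO and cell-free wells, then fitted as concentration-response curves.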
# A number is an active result; - = inactive; ? = inconclusive; . = no result given; ! = repeats disagree; [ ] = dose if it differs, or a comment. Sampled rows, rich in hits. Any-hit rate of the full collection: about 19%. Unless noted, the call rests on the fitted dose curve; in most records, active means well fitted curve in the direction sought with a large enough effect; inconclusive means small, poorly fitted or top-dose-only effect, or another doubt; inactive means no such curve, though single readings can be large; an effect the other way counts as inactive or inconclusive.
SMILES,TDP1 cell noCPT,DT40 TDP1 CPT,HT1080-NT tox,IL-1B inflam inh,HT1080 IDH1KD tx
CCOc1ccc(-c2nc(CSCC(=O)N3CCN(c4cccc(OC)c4)CC3)c(C)o2)cc1,?,23.1µM,-,-,-
Cc1cc(N2CCCC2=O)cc(C)c1S(=O)(=O)Nc1c(C)nn(C)c1C,-,-,-,-,-
CC(C)c1ccc(NC(=O)c2cn(C3CCCCC3)c(=O)c3c2c2ccccc2n3C)cc1,-,-,.,.,.
C=CC[C@H](CC(=O)NCCO)C(=O)NC[C@@H](OC(=O)[C@@H](CC=C)CC(=O)OC(C)(C)C)c1ccccc1,?,?,-,-,-
CN(C)c1cc[n+](CC(=O)N2c3ccccc3Sc3ccccc32)cc1,2.91µM,2.06µM,?,?,-
CCN(CC)S(=O)(=O)c1ccc(-c2nnc(SCC(=O)N3c4ccccc4CC3C)o2)cc1 (stereo unspecified),21µM,21µM,-,-,-
COc1ccc(OC)c(/C=N/NC(=O)CCN2CCN(C(c3ccccc3)c3ccccc3)CC2)c1,16.4µM,?,?,-,-
CCOC(=O)C1CCN(C(=O)c2ccc(OCC)c(OCC)c2)CC1,-,?,-,-,-
CC(=O)c1ccc(N2CCN(C(=O)COc3ccccc3F)CC2)c(F)c1,23µM,?,-,-,-
CC1(C)Cc2ccccc2-c2nnc(SCC(=O)Nc3nc4ccccc4s3)n21,?,?,-,-,-
Cc1ccc2cccc(NC(=O)c3ccc(-c4ccc(Br)cc4)o3)c2n1,-,-,.,.,.
CCOC(=O)c1ccc(N(C(=O)c2ccccc2)c2ccccc2)cc1,?,-,.,.,.
CCn1c(=NC(=O)CSC(C)=O)sc2ccccc21,?,20.6µM,-,-,-
O=C(C1CCCN(S(=O)(=O)c2ccccc2)C1)N1CCCCCC1 (stereo unspecified),16µM,-,-,-,-
CCOc1ccccc1NC(=O)/C(C#N)=C/c1cccnc1,-,-,-,-,-
CC(C)=C1C2CCC1C1C(=O)N(NC(=O)COc3ccc(Cl)c(C)c3)C(=O)C21 (stereo unspecified),-,-,-,-68,-
CCC1CN(C(=O)Nc2cccc3c2CCCC3)c2ccccc2O1 (stereo unspecified),16µM,?,.,.,.
NS(=O)(=O)c1ccc(S(=O)(=O)N(CCc2ccccc2)Cc2ccccn2)cc1,-,-,-,-,-
CC(=O)Nc1ccc(NC(=O)C2Cc3c(-c4ccc(Cl)cc4)ccnc3O2)cc1 (stereo unspecified),-,-,?,-,-
O=C(CN1C(=O)NC(c2ccccc2)(c2ccccc2)C1=O)NCc1cccs1,-,-,-,-,-
CCC(C)NC(=O)CSc1nc2c(sc3ccccc32)c(=O)n1Cc1ccccc1Cl (stereo unspecified),3.3µM,?,.,.,.
O=S1(=O)CC(N2CCSCC2)CN1Cc1cn(Cc2ccc(Cl)cc2)nn1 (stereo unspecified),-,-,-,-,-
COC1C(CO)OC(n2c3c(Cl)cccc3c3c4c(c5c6cccc(Cl)c6[nH]c5c32)C(=O)NC4=O)C(O)C1O (stereo unspecified),2.6µM,0.52µM,4.6µM,-63,5.8µM
O=C(Nc1nc(-c2ccc3c(c2)OCCO3)cs1)c1ccc(S(=O)(=O)N2CCCCC2)cc1,?,?,?,-79,-
Cc1ccc(Cl)cc1N1CCN(S(=O)(=O)c2ccc3c(c2)CC(C)N3C(=O)C2CCC2)CC1 (stereo unspecified),?,-,.,.,.
SMILES,TDP1 cell noCPT,DT40 TDP1 CPT,HT1080-NT tox,IL-1B inflam inh,HT1080 IDH1KD tx
Cc1cccc(NC(=O)Cn2nc(-c3ccccc3)c3cnc4ccccc4c32)c1,-,16µM,.,.,.
O=C(/C=C/[C@H]1O[C@@H](n2ccc(=O)[nH]c2=O)[C@H](O)[C@@H]1O)NCc1ccco1,-,-,-,-,-
O=C(c1ccc(-n2ccnc2)cc1)N1CCCC(CO)(Cc2cccc(Cl)c2)C1 (stereo unspecified),?,4.6µM,-,-,-
O=C(CCC(=O)OCC(=O)c1ccc([N+](=O)[O-])cc1)Nc1ccccc1Cl,?,18µM,-,-,-
O=C(NC1=C(Nc2ccc(F)cc2)C(=O)c2ccccc2C1=O)c1ccc(Cl)cc1,?,21µM,-,-,-
COc1ccc(C2CC(c3ccc(C)o3)=NN2C(C)=O)cc1 (stereo unspecified),-,-,-,-,-
COC(=O)CSC1=C(C#N)C(c2cccc(OC)c2)CC(=O)N1 (stereo unspecified),?,?,-,-,-
CCOc1ccc(CCNC(=O)c2ccc(C)c(N3CCCC3=O)c2)cc1OCC,?,-,-,-,-
CSc1nnc(-c2ccccc2N=Cc2c(C)[nH]n(-c3ccc4ccccc4c3)c2=O)c(=O)[nH]1,?,21µM,?,-,?
CCOc1cc(/C=N\NC(=O)c2ccc(NC(=O)C(C)(C)C)cc2)ccc1OC(=O)c1ccc(C)cc1,29µM,?,-,-,-
O=C(Nc1ccccc1OC(F)F)c1cc2c(s1)CCC2,-,-,-,-,-
COC(=O)COc1cccc(NC(=O)c2ccc(Cl)cc2)c1,?,?,-,?,-
C=C(NC(=O)C(=C)NC(=O)c1csc(C2=NC3c4csc(n4)C4NC(=O)c5csc(n5)C(C(C)(O)C(C)O)NC(=O)C5CSC(=N5)/C(=C/C)NC(=O)C(C(C)O)NC(=O)c5csc(n5)C3(CC2)NC(=O)C(C)NC(=O)C(=C)NC(=O)C(=C)NC(=O)C(C(C)C)NC2C=Cc3c(C(C)O)cc(nc3C2O)C(=O)OC4C)n1)C(N)=O (stereo unspecified),0.92µM,1µM,?,-67,5.2µM
Cc1ccc2nc(N(Cc3cccnc3)C(=O)CCS(=O)(=O)c3ccccc3)sc2c1,16µM,?,.,.,.
Cc1ccc2oc(-c3ccc(C)c(NC(=O)COc4ccc(Cl)cc4)c3)nc2c1,-,-,.,.,.
CCOC(=O)c1c(NC(=O)c2nn(CC)cc2Br)c(C#N)cn1-c1ccccc1,20.6µM,?,-,?,-[9.24 µM]
CN(CCc1ccc(Cl)c(Cl)c1)CCN1CCCC1,23.7µM,8.2µM,.,.,.
CCN(C(=O)CN1C(=O)c2ccccc2Sc2ccc(C(=O)OC)cc21)c1cccc(C)c1,23µM,?,.,.,.
Fc1ccccc1-c1nc2ccccc2[nH]1,-,-,-,-,-
CC(C)c1nc(=S)c2ccccc2[nH]1,18.4µM,?,-,-,-
CN(C)CCCN(C(=O)c1ccc2c(c1)OCCO2)c1nc2cc3c(cc2s1)OCO3,-,?,-,-,-
OCCCn1c(-c2ccccc2)csc1=Nc1ccccc1,16µM,23µM,-,-,-
CN1CC[C@@]2(CCCN(C(=O)c3cc(C(F)(F)F)cc(C(F)(F)F)c3)C2)C1,-,-,.,.,.
CC(C)(C)[C@H]1COC(=O)[C@@H](Cc2ccc(F)cc2)C/C=C\C[C@@H](CC(=O)N[C@H](CO)Cc2ccccc2)C(=O)N1,?,?,-,-,-
CCCCNC(=O)CN1CCN(c2ccc(NC(=O)c3ccc(OC)cc3)cc2C(=O)O)CC1,-,-,.,.,.
CC1S/C(=C(\C#N)C(=O)NCc2ccco2)N(c2ccc(F)cc2)C1=O (stereo unspecified),-,-,-,-,-
COCCn1c(=O)c(-c2ccccc2)nc2cnc(Nc3ccccc3)nc21,-,-,.,.,.
COC(=O)c1c(NC(=O)CC2SC(N)=NC2=O)sc2c1CCC(C(C)(C)C)C2 (stereo unspecified),?,?,?,-53,?
CCCOc1cccc(OCC(=O)Nc2nc3ccccc3[nH]2)c1,?,?,-,-,-
